From PubChem BioAssay (NCATS)
Results filed as inconclusive are left out. Unmarked numbers belong to inactive results. The source made the active and inactive calls. Calls follow the shape of the dose curve; as a rule, active = well fitted inhibition curve with a large enough effect; inconclusive = small, poorly fitted or top-dose-only effect; inactive = flat fitted curve, though single readings scatter.
% is scaled to controls: 0 for no effect and ±100 for the full control effect; potency is read from the fitted curve at half-maximal effect.

What follows are compounds tested on HaCat (assay: Cytotoxic Profiling of Annotated Libraries Using Quantitative High-Throughput Screening (AID 1296008; also: nearly all actives have a fitted effect of over 60% in size)). Settings: Five cell lines viability, CellTiter-Glo ATP luminescence, 48-72 h; max response: stronger effect = lower value.
Summary of the method: (§1)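 Cytotoxicity was measured as CellTiter-Glo ATP luminescence, read after 10 min at room temperature. Compound treatment of the cells lasted 48 or 72 hr at 37 degrees Celsius in a qHTS format.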
CC(=O)Nc1cccc(-c2csc(Nc3cc(C)ccn3)n2)c1 gave a max response of -25.9%.
In the case of COc1cc2ncnc(Nc3cccc(I)c3)c2cc1OC, the Potency is reported as 4.61 µM (active).
With OC1CCC(Nc2nc(-c3ccccc3)nc3[nH]ccc23)CC1 (stereo unspecified) the max response was -12.5%.
Compound O=c1[nH]c2ccc(C#CCN3CCC(Cc4ccccc4)CC3)cc2[nH]1 has a max response of 0.764%.
With C=CC(C)(C)C12CC3C(=O)N4C(CC5(C(C)(C)C=C)c6ccccc6NC45)C(=O)N3C1Nc1ccccc12 (stereo unspecified) the Potency was 11.2 µM (active).
CN1CCN(C(=O)CN[C@@H]2C[C@H]2c2ccc(OCc3ccccc3)cc2)CC1 was tested, and the max response was -3.34%.
Cn1c(=O)c(F)c(Nc2ccc(I)cc2F)c2c(=O)n(CC(O)CO)cnc21 (stereo unspecified) was tested, and the Potency was 6.51 µM (active).
CCNc1nc(Nc2cc(F)c(C(=O)N3CCOCC3)cc2OC)ncc1C(F)(F)F gave a max response of 1.43%.
O=c1[nH]c2cccc(N3CCN(Cc4ccc(-c5ccccc5)cc4)CC3)c2o1 showed a max response of -18.1%.
For COc1cc(F)c(F)c(Nc2ccc(I)cc2F)c1NS(=O)(=O)C1(CC(O)CO)CC1 (stereo unspecified), the Potency was 14.6 µM (active).
C=C1/C(=C/C=C2\CCC[C@]3(C)[C@@H]([C@H](C)CC[C@@H](O)C(C)(C)O)CC[C@@H]23)C[C@@H](O)C[C@@H]1O showed a max response of -0.344%.
For C[C@H]1CC[C@@]2(OC1)O[C@H]1CC3[C@@H]4CC[C@@H]5C[C@@H](O[C@@H]6O[C@H](CO)[C@@H](O[C@@H]7O[C@H](CO[C@@H]8OC[C@@H](O)[C@H](O)[C@H]8O)[C@@H](O[C@@H]8O[C@H](CO)[C@H](O)[C@H](O)[C@H]8O)[C@H](O)[C@H]7O)[C@H](O)[C@H]6O)CC[C@]5(C)C4CC[C@]3(C)[C@H]1[C@@H]2C (stereo partly specified), the max response was -10.6%.
With CN(C)CCn1cc(-c2ccc(F)cc2)c(-n2cccc2)n1 the max response was 4.28%.
Work on C[C@@H]1CCCN1CCc1cc2cc(-c3ccc(C#N)cc3)ccc2o1 yielded a max response of -29.3%.
C=C1C(=O)OC2/C=C(\CO)CC/C=C(\C=O)C(OC)C(OC(=O)C(C)CC)C12 (stereo unspecified) gave a max response of -18%.
Compound C/C=C(\C)C(=O)O[C@H]1C[C@](C)(O)[C@H]2CC=C(C)[C@H]2[C@@H]2OC(=O)[C@H](C)[C@H]21 has a max response of 2.74%.
O=C(NCCN1CCOCC1)c1cc2c(Oc3ccc(NC(=O)C4(C(=O)Nc5ccc(F)cc5)CC4)cc3)ccnc2[nH]1 showed a max response of -28.8%.
Compound C[C@H]1CC[C@@]2(OC1)O[C@H]1CC3[C@@H]4CC[C@@H]5C[C@@H](O[C@@H]6O[C@H](CO)[C@@H](O[C@@H]7O[C@@H](C)[C@H](O)[C@@H](O)[C@H]7O)[C@H](O)[C@H]6O[C@@H]6O[C@H](CO)[C@@H](O)[C@H](O)[C@H]6O)CC[C@]5(C)C4CC[C@]3(C)[C@H]1[C@@H]2C (stereo partly specified) has a max response of -24.5%.
With COc1cc2nc(N3CCN(C(=O)c4ccco4)C4CCCCC43)nc(N)c2cc1OC (stereo unspecified) the max response was 4.28%.
Nc1nc(OCc2cc(Br)cs2)c2[nH]cnc2n1 showed a max response of -1.07%.
Work on C=C1C(=O)O[C@@H]2C[C@H](C)C3=CC(=O)[C@H](O)[C@@]3(C)C[C@H]12 yielded a max response of 1.47%.
With COc1c(C(O)CC(C)C)ccc2c1C(=O)OCc1cc(C)cc(O)c1O2 (stereo unspecified) the max response was 0.403%.
For COc1ccc([C@H]2OC[C@H]3O[C@@H](O[C@H]4[C@@H]2NC[C@@H]4O)[C@H](O)[C@H]3O)cc1, the Potency was 2.55 µM (active).
Compound NS(=O)(=O)Nc1ncnc(OCCOc2ncc(Br)cn2)c1-c1ccc(Br)cc1 has a max response of -23.8%.
NC(=O)C1=CC2C3C=CC2C(OC3=O)O1 (stereo unspecified) gave a max response of -28.3%.
COc1nc2ccc(Br)cc2cc1[C@@H](c1ccccc1)[C@@](O)(CCN(C)C)c1cccc2ccccc12 gave a max response of -2.21%.

The compounds below were run on KB-3-1 in the same assay as above. Settings: Five cell lines viability, CellTiter-Glo ATP luminescence, 48-72 h; max response: stronger effect = lower value.
Summary of the method: as §1
C=C1C(=O)O[C@@H]2C[C@@]3(C)C[C@@H](O)C[C@H](C)C3=C[C@H]12 was tested, and the outcome was “inactive”.
With COc1cc(C#N)ccc1S(=O)(=O)Nc1ccc2c(c1)cc(C)c(=O)n2C the max response was -22.2%.
For C=C1C(=O)O[C@@H]2[C@H]1CCC(C)=C(CCC(=O)O)[C@@]2(C)O, the outcome was “inactive”.
For NC(N)=N/N=C/c1ccccc1Cl, the max response was -14.8%.
For CC(C)CCNC(=O)[C@H](CC(C)C)NC(=O)[C@H]1O[C@@H]1C(=O)O, the max response was 2.67%.
Cn1ncnc1[C@H]1c2n[nH]c(=O)c3cc(F)cc(c23)N[C@@H]1c1ccc(F)cc1 was tested, and the max response was -8.81%.
For C=C1C(=O)OC2CC3(C)C(O)C(=O)C=C(C)C3CC12 (stereo unspecified), the outcome was “inactive”.
For CN1c2c(nc(N)[nH]c2=O)NC[C@@H]1CNc1ccc(C(=O)N[C@@H](CCC(=O)O)C(=O)O)cc1, the outcome was “inactive”.
Compound CC(C)c1ccc(-c2cc(=O)c3ccccc3o2)cc1 has a max response of -3.41%.
COc1ccc(Cl)c(Nc2ncnc3cc(OCC4CCN(C)CC4)c(OC)cc23)c1 showed a max response of 2.68%.
Compound COc1ccc(S(=O)(=O)n2cnc3cc(C)c(C)cc32)cc1 has a max response of -13.8%.
Nc1ncnc2c1c(-c1ccc(Cl)cc1)nn2-c1cccc(-c2cnnn2Cc2cccc(-c3ccccc3)c2)c1 showed a max response of -15.9%.
O=S(=O)(Nc1ccccc1N1CCCCC1)c1ccc(Cl)s1 showed a max response of -15.2%.
O=C(Nc1nc2cc(C(F)(F)F)cc(NC3CC3)n2n1)c1cccnc1 was tested, and the Potency was 5.8 µM (active).
Compound CC(=O)Nc1cccc(-c2csc(Nc3cc(C)ccn3)n2)c1 has a max response of -18.5%.
In the case of COc1cc2ncnc(Nc3cccc(I)c3)c2cc1OC, the Potency is reported as 9.2 µM (active).
For OC1CCC(Nc2nc(-c3ccccc3)nc3[nH]ccc23)CC1 (stereo unspecified), the max response was 7.97%.
Work on O=c1[nH]c2ccc(C#CCN3CCC(Cc4ccccc4)CC3)cc2[nH]1 yielded a max response of -17.6%.
With C=CC(C)(C)C12CC3C(=O)N4C(CC5(C(C)(C)C=C)c6ccccc6NC45)C(=O)N3C1Nc1ccccc12 (stereo unspecified) the max response was 3.74%.
CN1CCN(C(=O)CN[C@@H]2C[C@H]2c2ccc(OCc3ccccc3)cc2)CC1 was tested, and the max response was -22.7%.
Cn1c(=O)c(F)c(Nc2ccc(I)cc2F)c2c(=O)n(CC(O)CO)cnc21 (stereo unspecified) showed a max response of -14.5%.
Compound CCNc1nc(Nc2cc(F)c(C(=O)N3CCOCC3)cc2OC)ncc1C(F)(F)F has a max response of -21.3%.
Compound O=c1[nH]c2cccc(N3CCN(Cc4ccc(-c5ccccc5)cc4)CC3)c2o1 has a max response of -24.1%.
COc1cc(F)c(F)c(Nc2ccc(I)cc2F)c1NS(=O)(=O)C1(CC(O)CO)CC1 (stereo unspecified) gave a max response of -14.8%.
Compound C=C1/C(=C/C=C2\CCC[C@]3(C)[C@@H]([C@H](C)CC[C@@H](O)C(C)(C)O)CC[C@@H]23)C[C@@H](O)C[C@@H]1O has a max response of -22.3%.
C[C@H]1CC[C@@]2(OC1)O[C@H]1CC3[C@@H]4CC[C@@H]5C[C@@H](O[C@@H]6O[C@H](CO)[C@@H](O[C@@H]7O[C@H](CO[C@@H]8OC[C@@H](O)[C@H](O)[C@H]8O)[C@@H](O[C@@H]8O[C@H](CO)[C@H](O)[C@H](O)[C@H]8O)[C@H](O)[C@H]7O)[C@H](O)[C@H]6O)CC[C@]5(C)C4CC[C@]3(C)[C@H]1[C@@H]2C (stereo partly specified) was tested, and the outcome was “inactive”.
CN(C)CCn1cc(-c2ccc(F)cc2)c(-n2cccc2)n1 showed a max response of -2.07%.
With C[C@@H]1CCCN1CCc1cc2cc(-c3ccc(C#N)cc3)ccc2o1 the max response was -23.6%.
With C=C1C(=O)OC2/C=C(\CO)CC/C=C(\C=O)C(OC)C(OC(=O)C(C)CC)C12 (stereo unspecified) the outcome was “inactive”.
C/C=C(\C)C(=O)O[C@H]1C[C@](C)(O)[C@H]2CC=C(C)[C@H]2[C@@H]2OC(=O)[C@H](C)[C@H]21 showed a max response of -0.753%.
Work on O=C(NCCN1CCOCC1)c1cc2c(Oc3ccc(NC(=O)C4(C(=O)Nc5ccc(F)cc5)CC4)cc3)ccnc2[nH]1 yielded a max response of 4.4%.
C[C@H]1CC[C@@]2(OC1)O[C@H]1CC3[C@@H]4CC[C@@H]5C[C@@H](O[C@@H]6O[C@H](CO)[C@@H](O[C@@H]7O[C@@H](C)[C@H](O)[C@@H](O)[C@H]7O)[C@H](O)[C@H]6O[C@@H]6O[C@H](CO)[C@@H](O)[C@H](O)[C@H]6O)CC[C@]5(C)C4CC[C@]3(C)[C@H]1[C@@H]2C (stereo partly specified) gave a max response of 0.898%.
COc1cc2nc(N3CCN(C(=O)c4ccco4)C4CCCCC43)nc(N)c2cc1OC (stereo unspecified) was tested, and the Potency was 20.6 µM (active).
For Nc1nc(OCc2cc(Br)cs2)c2[nH]cnc2n1, the outcome was “inactive”.
C=C1C(=O)O[C@@H]2C[C@H](C)C3=CC(=O)[C@H](O)[C@@]3(C)C[C@H]12 was tested, and the max response was 7.17%.
COc1c(C(O)CC(C)C)ccc2c1C(=O)OCc1cc(C)cc(O)c1O2 (stereo unspecified) showed a max response of -22.7%.
For COc1ccc([C@H]2OC[C@H]3O[C@@H](O[C@H]4[C@@H]2NC[C@@H]4O)[C@H](O)[C@H]3O)cc1, the Potency was 0.904 µM (active).
Compound NS(=O)(=O)Nc1ncnc(OCCOc2ncc(Br)cn2)c1-c1ccc(Br)cc1 has a max response of 6.63%.
Work on NC(=O)C1=CC2C3C=CC2C(OC3=O)O1 (stereo unspecified) yielded a max response of 5.92%.
For COc1nc2ccc(Br)cc2cc1[C@@H](c1ccccc1)[C@@](O)(CCN(C)C)c1cccc2ccccc12, the max response was -1.57%.
